Screens: PubChem BioAssay, NMMLSC
RGS8-Gao reg – RGS8-Galphao binding modulators, primary screen, biochemical, multiplexed bead flow cytometry; AID 1423, 2008; response (percent of control binding), % at 10 µM; actives lie on both sides; Guanine nucleotide-binding protein G(o) subunit alpha (Homo sapiens), P09471; 220,000 compounds, 0.34% hits; in the data active means response below about 60% or above about 140%; inactive means in between;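 further: Galphao activated as the GDP aluminium fluoride complex binding bead-coupled RGS8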
Target sequence (P09471 whole entry, looked up): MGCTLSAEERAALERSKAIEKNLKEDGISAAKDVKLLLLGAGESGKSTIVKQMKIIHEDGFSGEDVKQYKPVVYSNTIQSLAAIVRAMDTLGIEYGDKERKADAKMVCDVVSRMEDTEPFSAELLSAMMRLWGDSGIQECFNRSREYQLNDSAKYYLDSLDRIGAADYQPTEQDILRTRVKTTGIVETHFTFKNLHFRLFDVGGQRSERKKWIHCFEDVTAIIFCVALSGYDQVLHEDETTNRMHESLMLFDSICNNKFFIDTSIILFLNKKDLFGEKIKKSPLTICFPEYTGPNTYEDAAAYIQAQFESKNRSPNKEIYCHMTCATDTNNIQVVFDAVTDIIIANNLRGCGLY
GSH bead fluor – compound fluorescence on glutathione beads, profiling panel, artefact control, biophysical, 488/530 nm, flow cytometry; fluorescence (KMESF) at 10 µM; AID 1776, 2009; GSH beads flow cytometry, compound fluorescence 488/530 nm; hits give high values; 190,000 compounds, 0.25% hits; in the data active means fluorescence above about 89;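 further: glutathione beads carrying GST-tagged Bcl family fusion proteins plus one bare bead set; values are compound well signal with DMSO vehicle wells as background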
RGS7-Gao – RGS7-Galphao binding modulators, primary screen, biochemical, multiplexed bead flow cytometry. binding response (% of control), % at 10 µM. 220,000 compounds, 0.35% hits. actives lie on both sides. AID 1439, 2008. Guanine nucleotide-binding protein G(o) subunit alpha (Homo sapiens), P09471; in the data active means binding response below about 49% or above about 150%; inconclusive means no clear call, values can overlap the other calls; inactive means in between;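 further: fluorescent Galphao held in activated GDP-AlF4 state binding bead-coupled RGS7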
RGS4-Gao reg – modulators of RGS4 binding to Galphao, primary screen, biochemical, multiplexed bead flow cytometry; actives lie on both sides; 220,000 compounds, 0.33% hits; binding response (% of control), % at 10 µM; Guanine nucleotide-binding protein G(o) subunit alpha (Homo sapiens), P09471; in the data active means binding response below about 49% or above about 150%; inactive means in between;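 further: fluorescent Galphao activated with aluminum fluoride binding bead-coupled RGS4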
RGS16-Gao – modulators of RGS16 binding to Galphao, primary screen, biochemical, human proteins, multiplexed bead flow cytometry; bead-based flow cytometry RGS16-Galphao binding, fluorescence; actives lie on both sides; Regulator of G-protein signaling 16 (Homo sapiens) + Guanine nucleotide-binding protein …; binding response (% of control), % at 10 µM; 220,000 compounds, 0.38% hits; call rule not given here;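 further: Galphao activated by GDP with aluminum fluoride before binding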
Avidin fluor – green autofluorescence of compounds with avidin beads – biophysical, 488/530 nm, flow cytometry, artefact control, profiling panel; compound fluorescence 488/530 nm; hits give high values; fluorescence (KMESF) at 10 µM; 220,000 compounds, 0.38% hits; AID 1775, 2009; in the data active means fluorescence above about 47
The depositor's hits bear a star; ? = inconclusive; nt = not tested or not shown; [ ] = another dose, or the depositor's remark. An excerpt weighted towards active compounds, which were near 1.2% of everything screened.

SMILES	RGS8-Gao reg	GSH bead fluor	RGS7-Gao	RGS4-Gao reg	RGS16-Gao	Avidin fluor
Nc1nc2c(c(=O)[nH]1)C(c1cccc3ccccc13)C1=C(N2)c2ccccc2C1=O (stereo not given)	104.7	5	101.7	103.4	109.6	22
Cc1cc(NC(=O)C2CCCCC2)n(-c2nc3ccccc3[nH]2)n1	100.5	10	99.0	101.2	101.6	9
COc1ccc(C2C(C#N)=C(C)NC3=C2C(=O)CC(C)(C)C3)c(OC)c1 (stereo not given)	102.2	29	98.5	100.3	104.5	6
CC(=O)N1CCC2(CC1)C(C#N)=C(N)OC1=C2C(=O)CC(C)(C)C1	99.3	12	109.1	103.4	103.5	51*
COc1cc2c(cc1NC(=O)CSc1nnc(Cc3cccs3)n1Cc1ccco1)oc1ccccc12	99.0	13	99.4	98.6	101.8	14
O=C(CSc1nnc(-c2ccc(S(=O)(=O)N3CCCC3)cc2)o1)NCc1ccccc1	99.6	113*	101.4	95.7	103.3	7
O=C(O)c1cc(-c2cccnc2)nn1-c1ccccn1	99.0	260*	99.8	99.0	106.0	7
O=C1CCCc2ccccc2N1Cc1ccc(Cl)cc1Cl	99.8	20	113.1	99.2	95.4	68*
c1ccc(-c2onc3c2CCCC3)cc1	108.2	242*	109.6	100.5	96.7	8
CCOC(=O)c1sc(NC(=O)C2CC2)cc1C	99.7	24	99.6	99.5	100.3	6
O=C(NCc1ccco1)/C(=C/c1cccnc1)NC(=O)c1ccco1	12.5*	24	14.1*	21.0*	1.6*	-2
COc1ccccc1CNC(=O)C1=CCN(S(=O)(=O)c2ccc(C)cc2)CC1	104.4	nt	?	101.2	106.7	6
O=C(NCCN=C1NS(=O)(=O)c2ccccc21)c1ccc2nccnc2c1	99.7	18	99.2	99.2	99.9	3
O=C(Cn1cc(C(F)(F)F)ccc1=O)Nc1cccc(S(=O)(=O)N2CCOCC2)c1	101.2	11	135.8	105.7	99.3	96*
CC(=O)N1CCC(C(=O)Nc2ccccc2)(N(Cc2ccccc2)C(=O)c2cccnc2)CC1	103.6	267*	100.0	102.3	106.1	8
C=CCc1c(C)[nH]c2c(OC)cccc2c1=S	96.0	14	105.7	103.3	94.5	10
COc1cc(S(=O)(=O)N(Cc2cccs2)CC2CCCO2)ccc1-n1cnnn1 (stereo not given)	102.4	17	126.3	96.6	107.5	50*
CCCn1c2c(c(O)c(C(=O)NCc3ccccc3)c1=O)CCCC2	103.3	15	113.4	105.3	99.9	54*
O=C(O)c1cc2nc3c(c(C(F)(F)F)n2n1)CCc1ccccc1-3	19.4*	9	1.4*	-11.5*	-6.0*	nt
Nc1n[nH]c(N)c1N=Nc1ccccc1	100.2	23	99.0	102.1	107.7	11
COc1ccc(-n2cc(CNCC3CC(=O)N(C4CC4)C3)c(-c3ccccc3Cl)n2)cc1 (stereo not given)	107.2	13	98.2	101.8	105.6	12
CCCCCCC(=O)Cc1cc(OC)c(OC)cc1C=C(C(=O)OCC)C(=O)OCC	83.8	18	97.1	92.6	61.9	7
CCOC(=O)/C=C1\SCC(=O)N1CC(=O)Nc1ccc2c(c1)CCC2	103.2	26	98.5	104.4	103.2	11
O=C(CS(=O)(=O)c1c[nH]c2ccccc12)NC1CCCCC1	102.5	26	105.6	103.7	103.8	7
Cc1sc2nc3c4ccccc4c(NCc4ccco4)nn3c(=O)c2c1C	99.2	8	119.5	103.2	104.2	65*
COc1ccc2nc(Nc3nc(CSc4nnnn4-c4ccccc4)cc(=O)[nH]3)nc(C)c2c1	97.8	33	134.7	108.6	103.9	95*
CCC(C)NC(=O)C1c2cc(OC)c(OC)cc2C(=O)N(C)C1c1cccs1 (stereo not given)	100.1	22	115.5	106.1	103.8	67*
Cc1ccc(C(=O)COC(=O)c2ccc3c(c2)C(=O)N(c2cccc4ncccc24)C3=O)cc1	98.2	2	100.5	161.8*[activator]	134.2	23
